According to PubChem BioAssay (Tox21):
Unmarked numbers belong to inactive results. Inconclusive results are not listed. A call without a number means that no potency is given here. The source made the active and inactive calls. Unless noted, calls come from the whole dose curve.

What was measured:
[1] = Nuclear factor erythroid 2-related factor 2/antioxidant responsive element (Nrf2/ARE) small molecule agonists: qHTS cell viability counter screen in human keratinocytes (AID 1919968; active = well fitted curve in the direction sought with a large enough effect in the repeat runs; an effect the other way counts as inactive or inconclusive; note: nearly all actives have a fitted effect of over 55% in size)
In short: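 In human HaCaT keratinocytes stably expressing an ARE-driven luciferase, compound exposure lasted 23 h at 37 C under 5% CO2. Viable cells are quantified with a protease-based fluorogenic reagent (CellTiter-Fluor) read 1 h after addition.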

[2] = Nuclear factor erythroid 2-related factor 2/antioxidant responsive element (Nrf2/ARE) small molecule agonists: luciferase reporter gene qHTS assay in human keratinocytes (AID 1919969); note: nearly all actives have a fitted effect of over 35% in size; note: potency is the fitted concentration of half-maximal effect
[3] = molecular target: Gonadotropin-releasing hormone receptor (Homo sapiens) (UniProt P30968); experiment: Human gonadotropin-releasing hormone receptor (GnRHR) small molecule agonists, calcium flux assay in GnRHR-HEK293 cells (AID 1920063); note: nearly all actives have a fitted effect of over 35% in size
In short: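 Intracellular calcium rise is the read-out: engineered human GnRHR HEK293 cells, dye-loaded, are exposed to DMSO-dissolved compounds and fluorescence at Ex/Em 480/540 is tracked for 3 min.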

[4] = molecular target: KiSS-1 receptor (Homo sapiens) (UniProt Q969F8); experiment: Human kisspeptin (KISS1R) small molecule agonists, calcium flux assay in KISS1R-HEK293 cells (AID 1920064; active = well fitted curve in the direction sought with a large enough effect in the repeat runs; an effect the other way counts as inactive or inconclusive)
In short: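 Concentration-response testing used 15 concentrations in triplicate on human KISS1R-expressing HEK293 cells. Calcium-dependent fluorescence (Ex/Em 480/540) was followed kinetically for 3 min after compound transfer.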

[5] = G protein-coupled receptor (GPCR) small molecule agonists, calcium flux assay: HEK293 wild type cell line counter screen (AID 1920065)
In short: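 Fluorescence intensity signals activation. After overnight (18 h) culture and a 1 h calcium dye load at 37 C, compounds are added by pin tool and the plate read at 480/540 nm for 3 min in 1 s steps.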

[6] = p53 small molecule agonists, cell-based qHTS assay with human liver microsomes (AID 1963577);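 note: p53 response element beta-lactamase reporter cells with liver microsomes plus NADPH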
In short: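 Steps: plate p53RE-bla cells, incubate 5 h at 37 C; add compound in DMSO; add microsomes (0.5 mg/mL final) and NADPH (0.5 mg/mL final); incubate 16 h at 37 C; add LiveBLAzer, 2 h RT; read fluorescence.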

[7] = p53 small molecule agonists, cell-based qHTS assay with rat liver microsomes (AID 1963578)
In short: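 Metabolic activation is supplied by rat liver microsomes with NADPH (each 0.5 mg/mL final). p53RE-bla cells incubate with compound 16 h at 37 C; reporter activity is measured by LiveBLAzer fluorescence.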

[8] = p53 small molecule agonists, cell-based qHTS assay with human liver microsomes: qHTS cell viability counter screen (AID 1963579); note: nearly all actives have a fitted effect of over 45% in size
In short: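 After the 460/530 nm beta-lactamase read, CellTiter-Glo was added to the same wells and luminescence measured after 30 min at room temperature, giving viability of p53RE-bla cells treated 16 h with compounds plus microsomes and NADPH.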

[9] = p53 small molecule agonists, cell-based qHTS assay with rat liver microsomes: qHTS cell viability counter screen (AID 1963580); note: nearly all actives have a fitted effect of over 45% in size; note: potency is the fitted concentration of half-maximal effect
In short: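 After the beta-lactamase ratio was read, CellTiter-Glo was added to the same wells and luminescence measured at 30 min; cells had been treated 16 h at 37 C with compounds, rat liver microsomes and NADPH (0.5 mg/mL final each).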

[10] = p53 small molecule agonists, cell-based qHTS assay: qHTS cell viability counter screen (AID 1963581); note: nearly all actives have a fitted effect of over 45% in size
In short: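 Luminescence from CellTiter-Glo, reflecting ATP content, serves as the cytotoxicity measure; it is taken after the 2 h reporter substrate step in HCT-116 p53RE-bla cells dosed for 16 h at 37 C.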

[11] = p53 small molecule agonists, cell-based qHTS assay (AID 1963582; active = well fitted activation curve with a large enough effect in the signal ratio in the repeat runs, not every such curve was filed as active; the % refers to the signal ratio)
In short: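 After plating, p53RE-bla cells sat 5 h in the incubator; compounds or DMSO vehicle were pinned in; a 16 h incubation at 37 C followed; FRET substrate was added and, 2 h later at RT, fluorescence was measured.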

[12] = molecular target: 5-hydroxytryptamine receptor 2A (Homo sapiens) (UniProt P28223); experiment: 5-hydroxytryptamine receptor 2A (HTR2A) small molecule antagonists, cell-based qHTS assay (AID 1963586); note: nearly all actives have a fitted effect of over 45% in size
In short: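 CHO cells stably expressing human HTR2A were plated for 18 h at 37 C, then loaded with calcium dye for 1 h. Compounds were preincubated 5 min at room temperature before DOI (4 nM solution) was added. Kinetic fluorescence was read for 3 min.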

[13] = molecular target: 5-hydroxytryptamine receptor 2A (Homo sapiens) (UniProt P28223); experiment: 5-hydroxytryptamine receptor 2A (HTR2A) small molecule agonists, cell-based qHTS assay (AID 1963587); note: nearly all actives have a fitted effect of over 30% in size
In short: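 CHO cells stably expressing human HTR2A, plated 18 h, loaded with calcium dye 1 h at 37 C. Agonist mode: compounds added and intracellular calcium fluorescence recorded kinetically for 2 min at 1 sec intervals.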

[14] = molecular target: Muscarinic acetylcholine receptor M1 (Homo sapiens) (UniProt P11229); experiment: Cholinergic receptor muscarinic 1 (CHRM1) small molecule antagonists, cell-based qHTS assay (AID 1963588); note: nearly all actives have a fitted effect of over 40% in size
In short: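 Compounds were tested at 15 concentrations in three independent runs. Dye-loaded CHRM1-CHO cells were exposed 5 min at room temperature before stimulation by acetylcholine added at 50nM. Intracellular calcium was read kinetically on FDSS for 3 min.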

[15] = molecular target: Muscarinic acetylcholine receptor M1 (Homo sapiens) (UniProt P11229); experiment: Cholinergic receptor muscarinic 1 (CHRM1) small molecule agonists, cell-based qHTS assay (AID 1963589); note: nearly all actives have a fitted effect of over 35% in size
In short: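 Fluorescent calcium dye reports M1 activation in stably transfected CHO cells. Compounds, 15 concentrations, added after 1 h dye loading at 37 C; kinetic reading at 1 sec intervals.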

[16] = cAMP Responsive Elements (CRE) small molecule agonists, cell-based qHTS assay (AID 1963590)
In short: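 Compound exposure lasted 3 h at 37 C/5% CO2 in CRE-bla HEK 293T cells grown in assay medium with 10% dialyzed FBS and 25 mM HEPES. Reporter signal came from LiveBLAzer B/G FRET substrate, 2 h, room temperature.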

[17] = cAMP Responsive Elements (CRE) small molecule antagonists, cell-based qHTS assay (AID 1963591; active = well fitted inhibition curve with a large enough effect in the signal ratio in the repeat runs, not every such curve was filed as active; the % refers to the signal ratio)
In short: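 Stimulation used NKH477 at a final 0.25 uM for 3 h in compound-treated CRE-bla HEK293T cells, seeded 18 h beforehand. Reporter activity was measured with LiveBLAzer B/G FRET substrate after 2 h at room temperature.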

[18] = molecular target: Beta-2 adrenergic receptor (Homo sapiens) (UniProt P07550); experiment: Adrenergic beta2 receptor (ADRB2) small molecule antagonists, cell-based qHTS assay (AID 1963592); note: series mostly up to about 92 µM; nearly all actives have a fitted effect of over 50% in size
In short: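 Assay format: CHO-ADRB2 cells, 18-20hr seeding at 37C/5% CO2, then compound plus 1nM isoproterenol agonist mix for 0.5hr RT. Homogeneous time-resolved fluorescence cAMP detection after 1hr, expressed as 665/615 nm ratio.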

[19] = molecular target: D(2) dopamine receptor (Homo sapiens) (UniProt P14416); experiment: Dopamine D2 receptor (DRD2) small molecule agonists, cell-based qHTS assay (AID 1963594); note: nearly all actives have a fitted effect of over 35% in size
In short: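 HEK293 cells stably expressing human DRD2, pre-treated with PDE inhibitor Ro20-1724 (0.1 mM final) and compound 10 min at room temperature, then stimulated with NKH477 (200nM […]) for 30 min. cAMP read by HTRF (665/620 nm).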

[20] = molecular target: D(2) dopamine receptor (Homo sapiens) (UniProt P14416); experiment: Dopamine D2 receptor (DRD2) small molecule antagonists, cell-based qHTS assay (AID 1963595; active = well fitted inhibition curve with a large enough effect in the signal ratio in the repeat runs, with a control signal flat; the % refers to the signal ratio)
In short: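 Antagonism was scored as restored cAMP in HEK293-DRD2 cells. These cells were stimulated with 200 nM NKH477 and 12 nM quinpirole for 30 min at room temperature, in the presence of 0.1 mM Ro20-1724.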

Chain of Beta-2 adrenergic receptor (Homo sapiens) (P07550 whole entry, looked up): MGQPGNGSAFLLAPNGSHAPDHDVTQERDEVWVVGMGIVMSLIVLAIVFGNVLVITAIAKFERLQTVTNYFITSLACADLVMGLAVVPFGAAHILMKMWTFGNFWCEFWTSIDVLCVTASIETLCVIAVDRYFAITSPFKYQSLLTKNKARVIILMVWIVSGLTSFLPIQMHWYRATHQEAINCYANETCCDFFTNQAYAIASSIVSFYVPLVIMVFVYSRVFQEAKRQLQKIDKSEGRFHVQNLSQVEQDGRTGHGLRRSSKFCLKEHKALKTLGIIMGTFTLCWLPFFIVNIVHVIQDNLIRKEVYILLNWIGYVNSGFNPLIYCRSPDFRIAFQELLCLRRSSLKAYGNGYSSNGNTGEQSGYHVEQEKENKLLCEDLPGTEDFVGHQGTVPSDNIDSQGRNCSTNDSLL
Chain of D(2) dopamine receptor (Homo sapiens) (P14416 whole entry, looked up): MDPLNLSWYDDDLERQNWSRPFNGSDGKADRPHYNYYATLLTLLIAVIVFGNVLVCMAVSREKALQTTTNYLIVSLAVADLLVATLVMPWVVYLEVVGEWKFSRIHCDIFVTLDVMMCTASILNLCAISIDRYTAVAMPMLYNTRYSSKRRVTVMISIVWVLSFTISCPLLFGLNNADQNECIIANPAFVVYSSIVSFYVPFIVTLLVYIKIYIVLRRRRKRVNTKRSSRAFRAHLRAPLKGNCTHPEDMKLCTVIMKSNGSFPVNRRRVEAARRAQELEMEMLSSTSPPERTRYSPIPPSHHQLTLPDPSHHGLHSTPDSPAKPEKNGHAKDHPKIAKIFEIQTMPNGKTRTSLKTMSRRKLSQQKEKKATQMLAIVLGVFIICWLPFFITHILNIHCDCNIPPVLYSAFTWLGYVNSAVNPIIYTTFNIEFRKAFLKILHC
Chain of Gonadotropin-releasing hormone receptor (Homo sapiens) (P30968 whole entry, looked up): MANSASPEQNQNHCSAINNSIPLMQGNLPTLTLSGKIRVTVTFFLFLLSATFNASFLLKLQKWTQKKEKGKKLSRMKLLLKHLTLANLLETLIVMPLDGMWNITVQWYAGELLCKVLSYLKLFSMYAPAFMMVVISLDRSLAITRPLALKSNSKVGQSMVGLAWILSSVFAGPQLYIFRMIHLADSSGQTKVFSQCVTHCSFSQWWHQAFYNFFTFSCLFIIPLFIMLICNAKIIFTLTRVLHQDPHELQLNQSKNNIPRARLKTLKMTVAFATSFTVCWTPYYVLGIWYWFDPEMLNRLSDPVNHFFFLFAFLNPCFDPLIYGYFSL
Chain of Muscarinic acetylcholine receptor M1 (Homo sapiens) (P11229 whole entry, looked up): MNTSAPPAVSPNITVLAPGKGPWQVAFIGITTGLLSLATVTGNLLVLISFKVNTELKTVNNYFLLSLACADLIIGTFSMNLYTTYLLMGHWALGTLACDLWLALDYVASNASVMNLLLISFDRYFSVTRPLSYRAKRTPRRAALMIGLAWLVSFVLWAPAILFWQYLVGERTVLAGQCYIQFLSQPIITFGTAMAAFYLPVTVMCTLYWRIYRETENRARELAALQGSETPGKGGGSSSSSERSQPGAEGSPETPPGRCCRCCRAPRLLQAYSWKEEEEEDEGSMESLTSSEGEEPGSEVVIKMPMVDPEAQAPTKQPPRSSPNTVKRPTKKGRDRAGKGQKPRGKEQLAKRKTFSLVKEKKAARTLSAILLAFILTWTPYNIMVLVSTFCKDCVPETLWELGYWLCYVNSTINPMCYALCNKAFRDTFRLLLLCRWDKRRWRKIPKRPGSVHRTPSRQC
Chain of 5-hydroxytryptamine receptor 2A (Homo sapiens) (P28223 whole entry, looked up): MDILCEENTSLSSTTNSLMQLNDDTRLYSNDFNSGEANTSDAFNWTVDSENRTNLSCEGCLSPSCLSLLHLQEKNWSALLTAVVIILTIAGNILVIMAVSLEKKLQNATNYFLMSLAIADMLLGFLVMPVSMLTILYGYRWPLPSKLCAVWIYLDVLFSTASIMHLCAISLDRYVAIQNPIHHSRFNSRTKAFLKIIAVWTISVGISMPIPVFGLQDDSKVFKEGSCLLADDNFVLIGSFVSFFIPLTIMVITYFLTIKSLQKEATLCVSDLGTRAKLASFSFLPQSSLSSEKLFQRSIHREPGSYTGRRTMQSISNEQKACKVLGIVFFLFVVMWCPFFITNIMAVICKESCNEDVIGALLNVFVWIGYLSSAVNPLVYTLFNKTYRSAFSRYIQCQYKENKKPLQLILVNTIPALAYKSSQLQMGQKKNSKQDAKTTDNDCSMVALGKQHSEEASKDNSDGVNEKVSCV
Chain of KiSS-1 receptor (Homo sapiens) (Q969F8 whole entry, looked up): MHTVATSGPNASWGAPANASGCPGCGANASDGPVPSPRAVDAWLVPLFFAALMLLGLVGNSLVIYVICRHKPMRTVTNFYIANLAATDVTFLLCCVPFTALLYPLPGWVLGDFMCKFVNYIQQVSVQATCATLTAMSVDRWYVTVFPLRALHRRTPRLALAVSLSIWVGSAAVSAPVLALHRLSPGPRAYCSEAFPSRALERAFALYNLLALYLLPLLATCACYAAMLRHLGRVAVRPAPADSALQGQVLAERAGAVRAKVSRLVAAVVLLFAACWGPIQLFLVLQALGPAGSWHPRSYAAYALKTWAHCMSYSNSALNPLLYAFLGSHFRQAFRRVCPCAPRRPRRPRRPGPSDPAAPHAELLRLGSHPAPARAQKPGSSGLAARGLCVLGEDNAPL

| Structure (SMILES) | Potency [1] | Potency [2] | Potency [3] | outcome [4] | outcome [5] | Potency [6] | Potency [7] | Potency [8] | Potency [9] | Potency [10] | Potency [11] | Potency [12] | Potency [13] | Potency [14] | Potency [15] | Potency [16] | Potency [17] | Potency [18] | Potency [19] | Potency [20] |
| --- | --- | --- | --- | --- | --- | --- | --- | --- | --- | --- | --- | --- | --- | --- | --- | --- | --- | --- | --- | --- |
| CC(=O)OCC(=O)[C@@]1(O)CC[C@H]2[C@@H]3CCC4=CC(=O)C=C[C@]4(C)[C@@]3(F)[C@@H](O)C[C@@]21C | inactive | inactive | inactive | inactive | inactive | inactive | inactive | inactive | inactive | inactive | inactive | inactive | inactive | inactive | inactive | inactive | inactive | inactive | inactive | inactive |
| CCCCCCCCCCCCCC(=O)OCC(O)CO (centres undefined) | inactive | inactive | inactive | inactive | inactive | inactive | inactive | inactive | inactive | inactive | inactive | inactive | inactive | inactive | inactive | inactive | inactive | inactive | inactive | inactive |
| NC(=O)c1ccncc1 | inactive | inactive | inactive | inactive | inactive | inactive | inactive | inactive | inactive | inactive | inactive | inactive | inactive | inactive | inactive | inactive | inactive | inactive | inactive | inactive |
| O=C(O)C(O)[C@H](O)[C@@H](O)[C@H](O)[C@H](O)CO (some centres undefined) | inactive | inactive | inactive | inactive | inactive | inactive | inactive | inactive | inactive | inactive | inactive | inactive | inactive | inactive | inactive | inactive | inactive | inactive | inactive | inactive |
| CCCCC(CC)C(=O)OC(C)C (centres undefined) | inactive | inactive | inactive | inactive | inactive | inactive | inactive | inactive | inactive | inactive | inactive | inactive | inactive | inactive | inactive | inactive | inactive | inactive | inactive | inactive |
| CCC(C)(CCC(C)C)C(=O)[O][Sn]([CH3])([CH3])[O]C(=O)C(C)(CC)CCC(C)C (centres undefined) | inactive | 30.6 µM (active) | inactive | inactive | inactive | inactive | inactive | inactive | inactive | inactive | inactive | inactive | inactive | inactive | inactive | inactive | inactive | inactive | inactive | inactive |
| Cc1c(C)c2c(c(C)c1OC(=O)CCC(=O)O)CC[C@@](C)(CCC[C@H](C)CCC[C@H](C)CCCC(C)C)O2 | inactive | inactive | inactive | inactive | inactive | inactive | inactive | inactive | inactive | inactive | inactive | inactive | inactive | inactive | inactive | inactive | inactive | inactive | inactive | inactive |
| OCC(O)c1ccccc1 (centres undefined) | inactive | inactive | inactive | inactive | inactive | inactive | inactive | inactive | inactive | inactive | inactive | inactive | inactive | inactive | inactive | inactive | inactive | inactive | inactive | inactive |
| Brc1ccccn1 | inactive | inactive | inactive | inactive | inactive | inactive | inactive | inactive | inactive | inactive | inactive | inactive | inactive | inactive | inactive | inactive | inactive | inactive | inactive | inactive |
| CC(=O)c1ccc(Cl)c(Cl)c1Cl | inactive | inactive | inactive | inactive | inactive | inactive | inactive | inactive | inactive | inactive | inactive | inactive | inactive | inactive | inactive | inactive | inactive | inactive | inactive | inactive |
| CCCCOCC | inactive | inactive | inactive | inactive | inactive | inactive | inactive | inactive | 1.62 µM (active) | inactive | inactive | inactive | inactive | inactive | inactive | inactive | inactive | inactive | inactive | inactive |
| OC1OCCOC1O (centres undefined) | inactive | inactive | inactive | inactive | inactive | inactive | inactive | inactive | inactive | inactive | inactive | inactive | inactive | inactive | inactive | inactive | inactive | inactive | inactive | inactive |
| O=C(NCCCN1CCOCC1)c1ccc(Cl)cc1 | inactive | inactive | inactive | inactive | inactive | inactive | inactive | inactive | inactive | inactive | inactive | inactive | inactive | inactive | inactive | inactive | inactive | inactive | inactive | – |
